# In ChEMBL document CHEMBL3988442, “University of Dundee, Small-Polar-MMV Screening Library” (2021):
# The campaign covered roughly 48,000 compounds. About 13,000 (27%) showed an effect of 50% or more. The list shows a part of the results.
# System: Wolbachia pipientis
# Assay: Anti-Wolbachia Cell-Based Screen
# Assay type: functional
# Design: scale not given: in the data most compounds retested in dose-response had high values
# Conditions: 5 µM
row,Compound,Percent Effect
1,COc1ncccc1CNCc1c(C)nn(C)c1N(C)C,96.94%
2,COc1cc(CN2CCCCCC2c2cccs2)cc(OC)c1OC (stereo unspecified),88.88%
3,O=C(c1ccccn1)N1CCC2(COc3ncccc3S(=O)(=O)N2)C1 (stereo unspecified),107.8%
4,Cc1ncc(CN(Cc2ccccn2)Cc2ccccc2Cl)n1C.O=C(O)CC(O)(CC(=O)O)C(=O)O,124.9%
5,O=C(O)c1coc(COc2cccc(F)c2)n1,4.925%
6,CC(C)n1cnnc1CN(C)Cc1cnc(-c2cccs2)nc1,3.781%
7,Cn1cncc1CN1CCC2(CCCN2c2ncccn2)CC1.O=C(O)C(F)(F)F,7.027%
8,Cn1c(=O)[nH]c2cc(C(=O)OCCCn3ccccc3=O)ccc21,-6.987%
9,Cc1ccc(C)c2c(O)cc(CN3CCC(=O)NCC3C)nc12 (stereo unspecified),-0.2793%
10,COc1ccccc1N1CCC(CNS(=O)(=O)c2c(C)nn(C)c2C)C1 (stereo unspecified),-2.863%
11,CC(Cn1cccn1)NC(=O)NCCN1CCc2ccccc2C1 (stereo unspecified),1.571%
12,O=C(O)C(F)(F)F.c1coc(CN2Cc3ccnn3CC(COCC3CC3)C2)c1 (stereo unspecified),5.412%
13,CN1CCN(CC(=O)NCc2ccco2)Cc2ccccc21,-30.17%
14,Cc1nsc(NC(=O)NC2(CN3CCOCC3)CCCCC2)n1,1.675%
15,Cc1ccc2cc(C(=O)N3CCCN(C)CC3)ccc2n1,16.24%
16,CN1C(=O)C2(CCN(C(=O)c3cccnc3)CC2)c2cccc(F)c21,5.447%
17,Cc1noc(C)c1CNC(=O)Nc1ccc(N2CCOC(C)C2)cc1 (stereo unspecified),95.8%
18,CC(O)CN1CCN(C(=O)c2cnn(-c3ccccc3F)c2)CC1 (stereo unspecified),-7.908%
19,Cc1ccc(C(=O)NCCNCC2CNc3ccnn3C2)cc1F (stereo unspecified),-3.46%
20,O=C(N1CCC(Oc2ccncc2)CC1)C1(c2ccc(F)cc2)CC1,4.458%
21,Cc1ccc(F)c2c1CCCN2Cc1cc(=O)n(C)c(=O)n1C,107.3%
22,Cc1cc(Nc2ccc(F)cn2)cc(C2CCCN2)n1 (stereo unspecified),111.9%
23,CC(C)(C)n1ncc2c(=O)n(CC(=O)NCc3ccco3)cnc21,3.142%
24,CC(C)NC(=O)[C@@H]1CN(C(=O)C2CC2)C[C@]12Cc1ccccc1C(=O)N2,129.2%
25,CCc1nnc(NC(=O)N(CCOC)Cc2ccc(C)o2)s1,-17.47%
26,COC(=O)c1ccc(S(=O)(=O)NCC(C)(O)c2cccs2)cc1 (stereo unspecified),-7.069%

row,Compound,Percent Effect
1,COc1cc(Br)c(S(=O)(=O)NC(=O)C(C)OC)cc1OC (stereo unspecified),2.536%
2,COc1ccc(CC(=O)N2CCC(c3n[nH]c(C4CC4)n3)CC2)cc1,-2.488%
3,CN(CCOc1cccc(S(C)(=O)=O)c1)c1ccccc1,88.15%
4,O=C(OCc1cccc(F)c1)c1cccc(C(=O)N2CCCC2)n1,-9.061%
5,COc1ccc(CN(C(=O)C2CCOCC2)c2ccncc2)cc1,-12.74%
6,Cn1ccnc1CN1C[C@@H](CN2CCCCC2)[C@@H](CO)C1,-0.1943%
7,O=C(O)C(F)(F)F.O=S1(=O)NC[C@H]2CCN(Cc3ccccc3)CC[C@H]21,-3.468%
8,Cc1nc(C)c(C)c(N2CCC3(CCOC3)C2)n1 (stereo unspecified),0.7248%
9,Cc1ccc(N2CCC3(CC2)COCCN(c2nccs2)C3)nn1.O=C(O)C(F)(F)F.O=C(O)C(F)(F)F,108.8%
10,CC(C(=O)NCc1ccc2c(c1)OCCO2)n1cncn1 (stereo unspecified),116.3%
11,CCc1nc(C2CCCN2c2ncc(C(N)=O)cc2Cl)no1 (stereo unspecified),-14.14%
12,Cc1nc(CN2CCC3(CC2)NC(=O)CC3c2ccncc2)cs1.O=C(O)C(F)(F)F.O=C(O)C(F)(F)F (stereo unspecified),104.7%
13,Cc1nnc([C@H]2C[C@H]3OCC[C@H]3N(S(=O)(=O)N(C)C)C2)o1,-11.67%
14,COc1ccc(C2(CNC(C)c3nnc(C)o3)CCCCC2)cc1 (stereo unspecified),-5.469%
15,CNC(=O)C1CCC(NC(=O)c2cc(C3CC3)n(C(C)(C)C)n2)CC1 (stereo unspecified),117.3%
16,Cn1ncc2cnn(CC(O)COCc3ccccc3Cl)c2c1=O (stereo unspecified),-6.755%
17,O=C(Cc1cccc2cccnc12)N1CCCN(c2cccnn2)CC1,-1.609%
18,CCc1ccc(C(=O)N2CCCC(c3noc(CC)n3)C2)o1 (stereo unspecified),3.526%
19,Cc1nc(CN2CCCC(Nc3ncnc4c3CCC4)C2)no1 (stereo unspecified),-2.2%
20,Cc1ccc(-c2nc(CN3CCc4c(ncn4C)C3)cs2)o1,0.8085%
21,Cn1cnc2c1CCN(Cc1csc(C3CCCCC3)n1)C2,104.6%
22,CCc1nc(C2CCCN(C(=O)c3c(C)noc3C)C2)no1 (stereo unspecified),106.3%
23,CCC(=O)c1ccc(OCC(=O)NC(C)Cc2cc(C)n[nH]2)cc1 (stereo unspecified),-9.204%
24,Cc1ccoc1C(=O)N1CC[C@@H]2CN(C3CCOCC3)CCO[C@@H]2C1.O=C(O)C(F)(F)F,107.8%
25,Cc1ccc(CN2CC(C(=O)Nc3ccccc3)C3(CCOCC3)C2)o1.O=C(O)C(F)(F)F (stereo unspecified),17.76%
26,COc1ccc(OC)c(-n2c(COC(C)C)n[nH]c2=O)c1,-3.997%

row,Compound,Percent Effect
1,CCCN(Cc1ccccc1O)C(=O)Nc1cnn(CCOC)c1,-1.283%
2,COC(=O)c1ccoc1CN(C1CC1)C1CCS(=O)(=O)C1 (stereo unspecified),104.7%
3,CCc1nnc2n1CCN(Cc1csc(Cc3ccccc3)n1)C2,110.3%
4,O=C(NCCN1CCCCC1)C(c1ccccc1)N1CCCC1 (stereo unspecified),103.1%
5,CCc1nc2c(N3CCCC(c4nccn4CCOC)C3)ncnc2o1 (stereo unspecified),-3.273%
6,Oc1cc(CN2CCCCC2c2cccnc2)nc2c(F)cccc12 (stereo unspecified),-16.88%
7,CN(CCCc1cnn(C)c1)Cc1cc2n(n1)CCNC2,121.7%
8,Cc1cc(F)ccc1S(=O)(=O)N(C)CC(N)=O,-0.8212%
9,CC(C)CN1C(=O)CC[C@]12CC[C@@H](NC(=O)NCc1cccnc1)CC2.O=C(O)C(F)(F)F,100.3%
10,N#Cc1ccc(N2CCCC2Cn2cncn2)nc1 (stereo unspecified),6.543%
11,CC(NC(=O)c1cc(C(C)C)[nH]n1)C(=O)Nc1ccccc1 (stereo unspecified),-6.667%
12,Cn1ncc(C2CC(=O)NCc3nc4ccccn4c32)c1C1CC1 (stereo unspecified),1.817%
13,Cc1nn(C)c(N2CCOCC2)c1CNC1CCOc2ccccc21 (stereo unspecified),-6.51%
14,N#Cc1ccnc(N2CCN(CC(O)c3ccccc3)CC2)c1 (stereo unspecified),-34.32%
15,N#CCCCS(=O)(=O)NC(=O)c1cccc(Cl)c1F,-1.006%
16,CN1CC(=O)N(c2ccccc2)CC12CCN(Cc1cccnc1)C2.O=C(O)C(F)(F)F.O=C(O)C(F)(F)F.O=C(O)C(F)(F)F (stereo unspecified),-4.544%
17,CCCN1CCC(NC(=O)c2ccc(F)cc2I)CC1,3.516%
18,CC(C)COCCC(=O)Nc1cc(-n2nnnc2C2CC2)ccc1F,3.649%
19,COc1ccccc1OCCCc1cc(C#N)ccn1,-8.074%
20,CC(C)c1nc(C2CCCN(c3cnc4ccccc4n3)C2)no1 (stereo unspecified),3.044%
21,COc1cccc(COCC(=O)N2CCCC(n3cccn3)C2)c1 (stereo unspecified),17.54%
22,CCc1nccn1C1CCCN(C(=O)c2cnn3ccc(C)nc23)C1 (stereo unspecified),-1.055%
23,Cc1ccc(C(=O)NC2CCOc3ccccc32)cc1S(C)(=O)=O (stereo unspecified),118%
24,Cc1ccc(C(=O)Nc2cccc3c2C(=O)NC3)c(C)n1,-2.739%
25,COCCNC(=O)c1ccoc1CN1c2ccccc2CC1C (stereo unspecified),-13.79%
26,Cc1nccn1C1CCCN(C(=O)c2ccc3c(c2)NC(=O)CO3)C1 (stereo unspecified),3.537%

row,Compound,Percent Effect
1,Fc1ccc(-c2n[nH]cc2-c2ccnc(NCCN3CCCC3)n2)cc1,7.952%
2,COCCN(C)C[C@H]1C[C@H](CO)CN(C(=O)c2ccn(C)c(=O)c2)C1,59.73%
3,CCNC(=O)c1ccc(CNCc2c(C)nn(C)c2N(C)C)cc1,0.7448%
4,COCC(=O)N1CCC(c2cc(C(F)(F)F)n3ccnc3n2)CC1,-3.76%
5,COc1cc(N2CCC3(CCN(Cc4csc(C)n4)C3)CC2)ncn1.O=C(O)C(F)(F)F,133.8%
6,Cc1nc2n(n1)CC(Nc1cc(C(F)(F)F)nc3ncnn13)CC2 (stereo unspecified),10.68%
7,CCC(Nc1nnnn1-c1ccccc1)C(=O)Nc1ccccc1C (stereo unspecified),-5.481%
8,CNC(=O)c1cccc(CCNc2ncc(Br)cn2)c1,-10.19%
9,CC(NC(N)=O)C(=O)N(C)CCCc1cc(-c2ccccc2)no1 (stereo unspecified),-0.2623%
10,COc1ccc(OCc2cc(C(=O)N3CCSCC3)n[nH]2)c(Cl)c1,-44.95%
11,c1ccc(-c2cc(CN3CCC(c4ccn[nH]4)CC3)on2)cc1,-18.74%
12,CN1CCc2[nH]nc(C(=O)N3CCC4(CN(C)C(=O)O4)C3)c2C1 (stereo unspecified),3.232%
13,Cc1cnc(N2C[C@H]3CN(Cc4csc(C)n4)C(=O)[C@H]3C2)nc1.O=C(O)C(F)(F)F,-0.6865%
14,CC1CN(C)CCN1Cc1cccc(C(=O)NCc2ccco2)c1 (stereo unspecified),11.16%
15,COc1cc(CNC2CCc3nc(C(C)C)nn3C2)cc2c1OCO2 (stereo unspecified),-4.906%
16,Cc1nnc(CN(C)CC2CCCN2c2cccnn2)o1 (stereo unspecified),-3.082%
17,COc1ccc2cc(C(=O)N3CCCCC3Cn3cccn3)[nH]c2c1 (stereo unspecified),-2.712%
18,CCN(Cc1cccc2c1OCO2)C(=O)NCCOC,78.96%
19,Cc1oncc1C(=O)N1CCCc2c(C#N)nn(C)c2C1,10.9%
20,O=C(c1ccco1)N1CCC(CSCc2ccco2)CC1,-5.267%
21,Cc1cncc(C(=O)N2CCN(c3cnn(C)c(=O)c3)CC2)c1,-23.7%
22,Cn1ccc(C(=O)NC2CCC23CCN(C(=O)c2ccccn2)CC3)c1 (stereo unspecified),-6.667%
23,Cc1cc(-c2cccc(-c3ccn(CCCO)n3)c2)nc(N(C)C)n1,105.4%
